The record followed here is PubChem BioAssay (Tox21).

Molecules are shown by their SMILES. “And” between values parts separate entries of the source, which are not always exact repeats. Equal entries are not always repeated. More than one record can exist for a structure, and the calls need not agree. The source made the active and inactive calls. Unless noted, calls follow the shape of the dose curve; as a rule, active = well fitted curve in the direction sought with a large enough effect in the repeat runs; inconclusive = weak or mixed curves; inactive = no such curve, though single readings can be large; an effect the other way counts as inactive or inconclusive.

Assay [1] in a line: qHTS assay to identify small molecule antagonists of the thyroid receptor (TR) signaling pathway - cell viability counter screen (AID 743064). Also: nearly all actives have a fitted effect of over 50% in size. Also: potency is read from the fitted curve at half-maximal effect. A digest of the protocol:
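Fluorescence from CellTiter-Fluor, added after 23.5 h exposure at 37 °C, reported viability of GH3.TRE-Luc cells co-treated with compound and 1 nM T3. Measured in the same wells as the luciferase TR readout.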

Assay [2] can be described thus: qHTS assay to identify small molecule antagonists of the thyroid receptor (TR) signaling pathway (AID 743065). Also: nearly all actives have a fitted effect of over 55% in size. Also: potency is read from the fitted curve at half-maximal effect. A digest of the protocol: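 GH3.TRE-Luc rat pituitary cells (two TREs driving luciferase) were dosed with compound, then stimulated with 1 nM T3 (final) for 23.5 h at 37 C. ONE-Glo luminescence was the read-out, with CellTiter-Fluor fluorescence as the cytotoxicity counter-screen.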

For assay [3], the system named is thyroid hormone receptor (rat, GH3 cells). As to the kind of experiment: qHTS assay to identify small molecule agonists of the thyroid receptor (TR) signaling pathway (AID 743066; calls by dose curve).
Assay [4] in a line: qHTS assay to identify small molecule antagonists of the estrogen receptor alpha (ER-alpha) signaling pathway - cell viability counter screen (AID 743074; calls by dose curve;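 also: HEK293 cells carrying ER-alpha-UAS-bla reporter stimulated with 17beta-estradiol; nearly all actives have a fitted effect of over 45% in size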; also: potency is read from the fitted curve at half-maximal effect).
For assay [5], the target named is Estrogen receptor (Homo sapiens) (UniProt P03372). As to the kind of experiment: qHTS assay to identify small molecule agonists of the estrogen receptor alpha (ER-alpha) signaling pathway (AID 743075; calls by dose curve;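 also: HEK293 GripTite cells with ER-alpha and UAS-driven beta-lactamase reporter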; also: potency is read from the fitted curve at half-maximal effect).
The target is the same in assay [6]. Description: qHTS assay to identify small molecule agonists of the estrogen receptor alpha (ER-alpha) signaling pathway using the BG1 cell line (AID 743079). Also: nearly all actives have a fitted effect of over 20% in size. Also: potency is read from the fitted curve at half-maximal effect.
A short description of assay [7]: qHTS assay to identify small molecule antagonists of the estrogen receptor alpha (ER-alpha) signaling pathway using the BG1 cell line (AID 743080; calls by dose curve;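 also: BG1 cells stimulated with 17beta-estradiol alongside compound; nearly all actives have a fitted effect of over 25% in size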; also: potency is read from the fitted curve at half-maximal effect). In a few lines:
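BG1Luc4E2, endogenous ER-alpha, 4xERE-luc; 5 d charcoal-stripped FBS, phenol red free; 24 h plating; cpd + 17beta-estradiol 21.5 h, 37 C/5% CO2; CellTiter-Fluor viability 30 min, then ONE-Glo luciferase 30 min RT.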

Assay [8] is described as follows: qHTS assay to identify small molecule antagonists of the estrogen receptor alpha (ER-alpha) signaling pathway using the BG1 cell line - cell viability counter screen (AID 743081).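 Also: compound given together with 17beta-estradiol as the ER stimulus; nearly all actives have a fitted effect of over 45% in size.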 Also: potency is read from the fitted curve at half-maximal effect.
The target of the next assay is Aromatase (Homo sapiens) (UniProt P11511). Description: qHTS assay to identify aromatase inhibitors (AID 743083). Also: nearly all actives have a fitted effect of over 55% in size. Also: potency is read from the fitted curve at half-maximal effect.
Chain of Aromatase (Homo sapiens) (P11511 whole entry, looked up): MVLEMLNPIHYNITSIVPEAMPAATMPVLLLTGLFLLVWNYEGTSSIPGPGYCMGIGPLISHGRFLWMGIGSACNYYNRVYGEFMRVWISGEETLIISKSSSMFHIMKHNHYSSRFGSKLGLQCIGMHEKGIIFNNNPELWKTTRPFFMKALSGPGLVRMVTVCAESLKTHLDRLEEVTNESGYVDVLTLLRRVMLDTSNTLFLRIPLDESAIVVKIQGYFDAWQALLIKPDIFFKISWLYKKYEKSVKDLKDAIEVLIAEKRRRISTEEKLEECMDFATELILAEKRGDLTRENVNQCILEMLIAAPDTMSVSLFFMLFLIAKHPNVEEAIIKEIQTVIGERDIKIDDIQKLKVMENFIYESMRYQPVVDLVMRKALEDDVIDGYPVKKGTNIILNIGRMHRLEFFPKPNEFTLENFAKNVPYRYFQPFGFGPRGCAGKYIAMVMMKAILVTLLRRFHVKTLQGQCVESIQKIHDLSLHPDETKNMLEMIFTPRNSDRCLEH

Chain of Estrogen receptor (Homo sapiens) (P03372 whole entry, looked up): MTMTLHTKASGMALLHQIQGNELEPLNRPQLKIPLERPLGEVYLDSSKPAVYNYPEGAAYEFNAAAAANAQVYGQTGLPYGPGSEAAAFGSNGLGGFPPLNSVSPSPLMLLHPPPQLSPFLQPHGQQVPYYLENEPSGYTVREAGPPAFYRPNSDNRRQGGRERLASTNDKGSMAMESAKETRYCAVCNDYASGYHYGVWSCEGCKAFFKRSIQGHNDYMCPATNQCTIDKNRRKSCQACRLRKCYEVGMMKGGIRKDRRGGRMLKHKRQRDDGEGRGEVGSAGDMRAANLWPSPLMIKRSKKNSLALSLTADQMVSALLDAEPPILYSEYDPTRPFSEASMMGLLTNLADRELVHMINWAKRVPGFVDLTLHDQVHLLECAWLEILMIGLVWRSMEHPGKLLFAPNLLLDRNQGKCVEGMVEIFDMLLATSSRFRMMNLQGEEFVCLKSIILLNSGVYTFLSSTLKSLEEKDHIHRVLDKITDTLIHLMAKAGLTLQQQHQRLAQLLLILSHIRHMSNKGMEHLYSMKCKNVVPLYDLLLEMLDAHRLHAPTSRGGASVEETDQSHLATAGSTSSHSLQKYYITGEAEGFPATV

Take `O=C1NCC2(CCN(CCc3ccccc3)CC2)O1`: the Potency entry in assay [1], in assay [2], in assay [3], in assay [4], in assay [5] and in assay [7] was “inactive” in each case. Besides, the Potency entry (in assay [8]; with Aromatase (Homo sapiens)) was “inactive” in each case. Also, the Potency in assay [6] is 29.8 µM (active).
In the case of `c1cc(C(c2ccc(OCC3CO3)cc2)C(c2ccc(OCC3CO3)cc2)c2ccc(OCC3CO3)cc2)ccc1OCC1CO1` (stereo not given), the Potency in assay [1] is 48.5 µM (active); in assay [2], 20.1 µM (active) and 21.7 µM (active); in assay [6], 20.1 µM (active) and 21.7 µM (active). Further, the Potency result (in [3]; in assay [4]; in [5]; in assay [8]; in the assay with Aromatase (Homo sapiens)) was “inactive” each time.
For `CN(C)c1ccc(C(=C2C=CC(=[N+](C)C)C=C2)c2ccccc2)cc1`, the Potency in assay [1] is 7.5 µM (active) and 68.6 nM (active); in assay [2] it was 6.68 µM (active) and 48.6 nM (active); in [4], 1.1 µM (active); in assay [8], “inactive and 9.69 µM (active)”; in the assay with Aromatase (Homo sapiens), 243 nM (active). Moreover, the Potency result in assay [3] is “inactive”.
As to `Cc1ccnc2c1NC(=O)c1cccnc1N2C1CC1`, the Potency entry (in assay [1]; in assay [2]; in assay [3]; in assay [4]; in assay [8]; with Aromatase (Homo sapiens)) was “inactive” each time.
Consider `NC(Cc1ccc(Cl)cc1)C(=O)O` (stereo not given), for which the Potency result (in [1]; in assay [2]; in [3]; in [4]; in [8]; in the assay with Aromatase (Homo sapiens)) was “inactive” each time.
Turning to `CCCC(=O)c1ccccc1`, the Potency entry (in [1]; in assay [2]; in assay [3]; in [4]; in assay [8]; in the assay with Aromatase (Homo sapiens)) was “inactive” throughout.
With `CC(=O)C1=C(C)[C@@H]2C[C@@]3(C1)[C@H](C)CC[C@H]3C2(C)C`, in assay [1], the Potency is 63.9 µM (active) and inactive. In addition, the Potency entry in assay [3], in [4], in assay [5], in assay [6], in [7] and in [8] was “inactive” in each case. The Potency result with Aromatase (Homo sapiens) was “inactive”.
For the compound `Cc1ccc(S(=O)(=O)Oc2ccc(N=Nc3ccc(-c4ccc(N=Nc5c(O)ccc6cc(S(=O)(=O)O)cc(S(=O)(=O)O)c56)c(C)c4)cc3C)cc2)cc1`, the Potency in assay [1] is 27.4 µM (active) and 17.8 µM (active); in assay [2] it was 10.9 µM (active); in assay [8] it was 30.8 µM (active) and 15.9 µM (active). In addition, the Potency entry in assay [3] is “inactive”.
`Nc1nc(=S)c2[nH]cnc2[nH]1`: the Potency result (in [1]; in assay [2]; in [3]; in assay [8]; with Aromatase (Homo sapiens)) was “inactive” each time. The Potency is 19 µM [activator] (active) and inactive in assay [5]; 21.1 µM (active) and inactive in assay [6]; “inactive and 750 nM (active)” in assay [7].
For the compound `Cc1cc(Cc2cc(C)cc(C(C)(C)C)c2O)c(O)c(C(C)(C)C)c1`, the Potency is 15.4 µM (active) and 12.2 µM (active) in assay [1]; 6.89 µM (active) and 8.63 µM (active) in [2]; 22 µM (active) and 24.5 µM (active) in assay [4]; 68.9 µM (active) in assay [8]; 30.8 µM (active) and 48.6 µM (active) in the assay with Aromatase (Homo sapiens). Further, the Potency result in [3] is “inactive”.
As to `OCCOCCN1CCN(C(c2ccccc2)c2ccc(Cl)cc2)CC1` (stereo not given), the Potency in assay [1] was 26.9 µM (active); in assay [2], 23.7 µM (active) and 47.9 µM (active). Further, the Potency entry (in assay [3]; in [4]; in assay [8]; in the assay with Aromatase (Homo sapiens)) was “inactive” throughout.
Take `O=c1n(CC2CO2)c(=O)n(CC2CO2)c(=O)n1CC1CO1` (stereo not given): the Potency is 12.1 µM (active) and 27.3 µM (active) in assay [1]; 6.68 µM (active) and 8.58 µM (active) and 4.33 µM (active) in assay [2]; “inactive and 48.3 µM (active)” in the assay with Aromatase (Homo sapiens). Also, the Potency result in assay [3], in assay [4], in assay [5], in [6] and in [8] was “inactive” throughout.
As to `COC(=O)[C@H]1[C@H]2C[C@@H]3c4[nH]c5cc(OC)ccc5c4CCN3C[C@H]2C[C@@H](OC(=O)c2cc(OC)c(OC)c(OC)c2)[C@@H]1OC`, the Potency in assay [1] was 11.9 µM (active) and 24.3 µM (active); in assay [2], 11.9 µM (active) and 21.6 µM (active) and 39.7 µM (active); with Aromatase (Homo sapiens) it was 16.8 µM (active) and 27.3 µM (active) and 56 µM (active). Also, the Potency result in [4] and in assay [8] was “inactive” throughout.
As to `O=C(O)CCc1ccccc1`, the Potency result in assay [1], in assay [2], in [3], in assay [4] and in assay [8] was “inactive” in each case.
As to `CNCCC(Oc1ccc(C(F)(F)F)cc1)c1ccccc1` (stereo not given), the Potency in assay [1] was 11.9 µM (active) and 9.56 µM (active); in assay [2], 11.9 µM (active) and 15.2 µM (active); in assay [4] it was “inactive and 48.4 µM (active)”; with Aromatase (Homo sapiens), 47900 nM (active). Moreover, in [8], the Potency result is “inactive”.
Take `CCc1ccc(C(c2ccc(CC)cc2)C(Cl)Cl)cc1`: the Potency entry in assay [1], in assay [2], in [3], in assay [5], in assay [7] and in [8] was “inactive” each time. In addition, the Potency result in the assay with Aromatase (Homo sapiens) is “inactive”.
For the compound `Cc1occc(=O)c1OC(=O)C(C)C`, the Potency result (in [1]; in assay [2]; in [3]; in assay [4]; in assay [8]; with Aromatase (Homo sapiens)) was “inactive” throughout.
In the case of `Cc1cccc([N+](=O)[O-])c1C(=O)O`, the Potency entry in assay [1], in assay [3], in [4], in assay [5], in [6] and in assay [7] was “inactive” in each case. Besides, the Potency entry (in assay [8]; with Aromatase (Homo sapiens)) was “inactive” each time.
Turning to `CCCCCCC(O)CCCCCCCCCCC(=O)O` (stereo not given), the Potency entry (in [1]; in assay [2]; in [3]; with Aromatase (Homo sapiens)) was “inactive” each time.
For the compound `COc1ccc(CCN(C)CCCC(C#N)(c2ccc(OC)c(OC)c2)C(C)C)cc1OC` (stereo not given), the Potency in [1] was 23.7 µM (active) and 21.6 µM (active); in assay [2], 26.6 µM (active) and 30.6 µM (active); in [8], “inactive and 30.6 µM (active)”. For the same compound, the Potency result in assay [3] and in assay [4] was “inactive” each time.
Regarding `COc1nc(C)nc(Cl)c1NC1=NCCN1`, the Potency entry in assay [1], in assay [2], in assay [3], in [4], in [5] and in [6] was “inactive” each time. Further, the Potency entry (in assay [7]; in the assay with Aromatase (Homo sapiens)) was “inactive” throughout.
For `Cc1cccc2n[nH]nc12`, the Potency result in [1], in assay [2], in assay [3], in assay [4] and in assay [8] was “inactive” throughout.
`CC(N)=O`: the Potency result (in assay [1]; in assay [2]; in assay [3]; in assay [4]; in assay [8]; with Aromatase (Homo sapiens)) was “inactive” throughout.
For `CCn1c2ccccc2c2cc(N)ccc21`, the Potency entry in [1], in [3], in assay [4], in assay [6], in assay [7] and in [8] was “inactive” in each case. The Potency entry with Aromatase (Homo sapiens) was “inactive”. In [5], the Potency was 48.5 µM [inconclusive] (active) and inactive.
For `CC1=CC(=O)c2ccccc2C1=O`, the Potency is 13.7 µM (active) in [1]; 21.1 µM (active) and 13.7 µM (active) in assay [2]; 29.8 µM (active) in assay [7]; “inactive and 19.3 µM (active)” with Aromatase (Homo sapiens). In addition, the Potency entry in [3], in assay [4] and in assay [8] was “inactive” throughout.
